Experimental data: PubChem BioAssay
Results filed as inconclusive are left out. Activity calls are given as the source filed them. Unless noted, the limit is not given here; nearly all actives have AC50 up to about 26 µM.

What was measured:
[1] = viability loss in pontine glioma line – cell-based, SU-DIPG-XVII, MIPE5.0, CellTiter-Glo, qHTS, dose response (AID 1347060); settings: CellTiter-Glo ATP luminescence;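 also: cells exposed to compound for 48 hours before viability readout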
[2] = viability loss in pontine glioma line – cell-based, SU-DIPG-XIII, MIPE4.0, CellTiter-Glo, qHTS, dose response (AID 1347061; cut-off not given, nearly all actives have AC50 up to about 37 µM;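 also: cells exposed to compound for 48 hours before readout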); settings: CellTiter-Glo ATP luminescence
[3] = viability loss in pontine glioma line – cell-based, JHH-DIPG-1, MIPE4.0, CellTiter-Glo, qHTS, dose response (AID 1347062; cut-off not given, nearly all actives have AC50 up to about 27 µM;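 also: cells exposed to compound for two days before readout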); settings: JHH-DIPG-1 viability, CellTiter-Glo ATP luminescence
[4] = viability loss in pontine glioma line – cell-based, SU-DIPG-IV, MIPE4.0, CellTiter-Glo, qHTS, dose response (AID 1347063; cut-off not given, nearly all actives have AC50 up to about 30 µM;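 also: compound exposure lasted 48 hours before the viability readout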); settings: CellTiter-Glo ATP luminescence
[5] = viability loss in pontine glioma line – cell-based, SU-DIPG-XIII, MIPE5.0, CellTiter-Glo, qHTS, dose response (AID 1347064; cut-off not given, nearly all actives have AC50 up to about 23 µM;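 also: cells exposed to compound for 48 hours before the viability read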); settings: CellTiter-Glo ATP luminescence
[6] = viability loss in pontine glioma line – cell-based, SU-DIPG-XXV, MIPE5.0, CellTiter-Glo, qHTS, dose response (AID 1347065); settings: CellTiter-Glo ATP luminescence;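 also: cells exposed to compound for 48 hours before ATP readout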
[7] = JHH-DIPG-1 glioma cell viability, MIPE5.0 library, CellTiter-Glo luminescence, qHTS (AID 1347067); settings: JHH-DIPG-1 glioma viability, CellTiter-Glo ATP luminescence;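 also: cells exposed to compound for 48 hours before readout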
[8] = growth inhibition of DIPG cells – cell-based, MIPE5.0 library, qHTS (AID 1347068; cut-off not given, nearly all actives have IC50 up to about 30 µM;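 also: cells exposed to compound for 48 hours before viability readout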); settings: SU-DIPG-XXV viability

Cc1ccc(-c2ncn(-c3ccc(Nc4nccc(-c5cccc(N6CCOCC6)c5)n4)cc3)n2)cn1
active: AC50 [1] 2350 nM | AC50 [2] 83.3 nM | AC50 [3] 93.5 nM | AC50 [4] 118 nM | AC50 [5] 2630 nM | AC50 [6] 2950 nM | AC50 [7] 2630 nM | IC50 [8] 16600 nM
